Experimental data from PubChem BioAssay.
Activity calls are given as the source filed them.

How the values were obtained:
[1] = compound effects on lung adenocarcinoma cell viability – A549, calcein-AM fluorescence, 48 h, basal, profiling panel (AID 1162); details: higher = more signal
[2] = compound effects on differentiated 3T3-L1 adipocyte viability – cell-based, 3T3-L1 adipocytes, calcein-AM fluorescence, 48 h, basal, profiling panel (AID 1163); details: 3T3-L1 adipocytes viability, higher = more signal
[3] = compound effects on hepatocellular carcinoma cell viability – HepG2, calcein-AM fluorescence, 48 h, basal, profiling panel (AID 1164); details: higher = more signal
[4] = compound effects on multiple myeloma cell viability – MM1S, calcein-AM fluorescence, 48 h, basal, profiling panel (AID 1165); details: higher = more signal;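 note: viability of MM1S multiple myeloma cells under basal unstimulated conditions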
[5] = calcein-AM signal in unstimulated myeloma cells – cell-based, calcein-AM fluorescence, 48 h, PK04 Diversity Set, profiling panel (AID 1166); details: RPMI8226 myeloma viability, higher = more signal;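 note: cells grown under basal conditions without added stimulus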
[6] = JC-1 mitochondrial signal, unstimulated HepG2 cells – cell-based, JC-1 fluorescence, 24 h, 100 nL compound, profiling panel (AID 1167); details: HepG2 mitochondrial potential, higher = more signal
[7] = JC-1 mitochondrial signal, unstimulated adipocytes – cell-based, JC-1 fluorescence, 3T3-L1 adipocytes, 24 h, 100 nL compound, profiling panel (AID 1168); details: JC-1 mitochondrial fluorescence, higher = more signal, called active from +8 up or from −8 down
[8] = JC-1 mitochondrial signal, unstimulated myeloma cells – cell-based, JC-1 fluorescence, RPMI8226, 24 h, 100 nL compound, profiling panel (AID 1169); details: JC-1 mitochondrial potential fluorescence, higher = more signal
[9] = JC-1 mitochondrial signal, unstimulated MM1S myeloma – cell-based, JC-1 fluorescence, 24 h, 100 nL compound, profiling panel (AID 1170); details: MM1S mitochondrial potential, higher = more signal
[10] = resazurin metabolic signal in A549 cells – cell-based, resazurin fluorescence, 24 h, PK04 Diversity Set, profiling panel (AID 1171); details: A549 viability, higher = more signal, called active from +8 up or from −8 down
Note: test concentration not given here.

SMILES	z-score [1]	z-score [2]	z-score [3]	z-score [4]	z-score [5]	z-score [6]	z-score [7]	z-score [8]	z-score [9]	z-score [10]
O=C1[C@H]2[C@H]3[C@H](O)[C@H](O)CC(=NO[C@@H]4O[C@H](CO)[C@@H](O)[C@H](O)[C@H]4O)[C@H]3CC[C@H]2C(=O)N1Cc1ccccc1	-0.0916	-0.0474	-0.571	0.713	-0.716	0.616	-0.0221 (inactive)	0.42	-0.755	0.623 (inactive)
CCOC(=O)[C@H](CC(C)C)NC(=O)CCC1CC(OC(=O)NCc2cccc3ccccc23)CC2(CCCC(COC(=O)NCCc3ccccc3OC)O2)O1 (stereo not given in full)	-0.571	-0.187	-0.766	0.0779	-0.407	0.602	-0.0276 (inactive)	-0.0975	-0.157	0.45 (inactive)
CO[C@@H]1COC(=O)CC=C[C@@H](C)COC(=O)[C@H](COCc2ccccc2)NC(=O)CC=C[C@H]1C	0.248	0.268	0.351	-0.987	-0.382	0.575	-0.407 (inactive)	-0.873	1.61	-0.653 (inactive)
CN(C)C(=O)[C@@]1(Cc2ccccc2)N=C(c2ccc(OCCCO)cc2)O[C@H]1c1ccccc1CN=[N+]=[N-]	-0.309	-0.562	-0.903	-0.74	-2.6	-0.12	-0.775 (inactive)	-0.913	-0.589	-0.348 (inactive)
COc1ccc(-c2ccc3c(n2)CCCN3CC(O)CN2CCCc3nc(C)c(C)cc32)cc1 (stereo not given)	-0.389	-0.943	0.151	0.676	-0.158	1.58	-0.205 (inactive)	-0.108	-0.975	-0.542 (inactive)
CCOC(=O)C[C@H]1[C@H](OC(=O)c2ccc(C(=O)c3ccccc3)cc2)[C@@H](NC(=O)c2ccc(-c3ccccc3)cc2)c2cc(OCCCO)ccc2N1C(=O)c1ccc2ccccc2n1	1.03	1.44	1.35	0.598	1.08	1.92	1.98 (inactive)	0.611	-1.18	0.336 (inactive)
C=C(/C(=C/C[C@H](OC(C)=O)c1ccc(OCCO)cc1)c1cnc2ccccc2c1)C(C)C	0.207	1.03	-0.427	-0.753	0.383	1.56	-0.449 (inactive)	-0.416	0.0674	1.76 (inactive)
C=C(COC)/C(=C/C[C@H](OC(=O)c1ccncc1)c1ccc(CO)o1)c1cc(C(=O)OC)ccc1OC	-1.2	-0.256	-0.981	-0.43	-0.111	-0.47	-1.01 (inactive)	0.126	0.00652	0.451 (inactive)
COc1ccc([Si](C)(C)[C@H]2[C@H](CC(=O)N3CCC[C@H]3CO)O[C@@]3(C(=O)N(Cc4cccc(N5C(=O)COc6ccccc65)c4)c4ccccc43)[C@@H]2C)cc1	0.819	0.198	1.01	-2.42	-4.37	4.27	1.86 (inactive)	-0.938	0.741	-0.343 (inactive)
COc1ccc([Si](C)(C)[C@@H]2[C@@H](CC(=O)N3CCC[C@H]3CO)O[C@]3(C(=O)N(Cc4cccc(N5CCC5=O)c4)c4ccccc43)[C@H]2C)cc1	-0.208	-1.34	-4.16	-2.71	-4.33	-0.729	0.999 (inactive)	-1	-2.19	-1.39 (inactive)
COCCOC(=O)N1C(=O)[C@@]2(c3cc(C#Cc4ccc(OC)cc4)ccc31)[C@H](c1ccc(O)cc1)N1[C@H](c3ccccc3)[C@H](c3ccccc3)OC(=O)[C@H]1[C@@H]2C(N)=O	-0.64	0.38	-0.531	-2.08	-3.7	-1.74	0.563 (inactive)	-0.896	-0.721	-1.51 (inactive)
CCc1cc2c(nc1CC)CCN(CCC(C)=NO[C@@H](C)c1cc(-c3c(C)cc(C)cc3C)no1)C2	1.9	0.704	1.48	-2.96	-1.59	5.47	0.0344 (inactive)	0.0876	-0.769	0.323 (inactive)
COCC1=C2[C@@H](CCc3ccccc3)OB(O)C[C@@H]2n2c(=O)n(-c3ccccc3)c(=O)n2C1	-0.0316	-0.174	0.602	-0.0123	-0.412	-1.83	0.619 (inactive)	0.164	0.368	-0.566 (inactive)
C=CC[C@@H]1C=C[C@H](ON=Cc2ccc(C(=O)N3[C@H](c4ccc(C)cc4)[C@@H](C)CC[C@H]3C(=O)OC)cc2)[C@@H](CO)O1	0.319	-0.361	-0.431	-0.581	-1.4	-1.67	-0.0052 (inactive)	0.634	-0.434	-0.299 (inactive)
CCOC(=O)[C@H](Cc1ccccc1)NC(=O)CCC1CC(OC(=O)NCCc2ccc(F)cc2)CC2(CCCC(COC(=O)NCC(c3ccccc3)c3ccccc3)O2)O1 (stereo not given in full)	0.241	-0.351	-1.03	-3.42	-3.75	0.368	-0.88 (inactive)	-1	-2.12	0.919 (inactive)
